{"source": "the supplement of paper PMC6555819"}
{"system": "PPARg homodimer (NR concentration 180 nM)", "experiment": "PBM binding z-score (relative to random genomic background probes); higher = stronger binding; sequences stand for … in GC…GCGATTGACAGCGTAGAATGAAGG", "summary_of_the_method": "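Scanned fluorescence from custom Agilent 4×180K protein-binding microarrays was regression-normalized. Binding z-scores use random background probes as reference. Ligand-free nuclear receptor dimers were incubated on the arrays for 1 h and detected with antibodies against each partner (one per run).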"}
{"sequence": "CCTACTGGGCCATTCAGAGGTCAGTGATCATATG", "PBM binding z-score": 2.08}
{"sequence": "CCTCGGAGGACAACAGGAGGTTAGAGCTGCCAGA", "PBM binding z-score": -0.214}
{"sequence": "TGAATCAGGTTAAAGATCAGGGAACGTGGCGTCG", "PBM binding z-score": 0.529}
{"sequence": "CGTCCATGGTCAGCAGGTCAGTGAAAGCGACGTG", "PBM binding z-score": -0.43}
{"sequence": "GCGACTGGGGCCAAGCAGGTTACCATAAGGTTGG", "PBM binding z-score": -0.242}
{"sequence": "CTGGAAAGGTCGGTTGAGGTGAGTATACGGATAA", "PBM binding z-score": 0.799}
{"sequence": "TCATATAGGTAAAGGTCAAAGTCGAACGATATGA", "PBM binding z-score": 5.15}
{"sequence": "ACAGACAGGTGATGGAGGTAACTCAGGCTATCAT", "PBM binding z-score": -0.281}
{"sequence": "TTACCAAGGTGAGCTGAGGACGTTGATCCAACTC", "PBM binding z-score": -0.722}
{"sequence": "TCTAGTTGGTCAAAGGTCACACACTCGAAATGCG", "PBM binding z-score": 6.43}
{"sequence": "ACTAGCAGGCCAAGGGTAACTCAAGATTAGTCCG", "PBM binding z-score": 0.663}
{"sequence": "CGTCCCAGGTCAAAGGTCAGTGAAGAGATGACGG", "PBM binding z-score": 3.77}
{"sequence": "GCGACTAGGGCAAAGCAGGTTACCATAAGGTTGG", "PBM binding z-score": 0.0824}
{"sequence": "ATCTCTAGGCAACCAAGTTCAGTGAATGCCGAAC", "PBM binding z-score": -0.0686}
{"sequence": "GCATATAGGAAATACAAGGTGAAAGTCCGATTGT", "PBM binding z-score": 0.365}
{"sequence": "ATCTCTAGGTAACCAAGTTCAGTTAATGCCGAAC", "PBM binding z-score": 1.12}
{"sequence": "GCGACTGGGGCAAAGCAGGGTACCATAAGGTTGG", "PBM binding z-score": -0.201}
{"sequence": "CTACCAAGGTGAACAAGGTTGTTGATTACTATTC", "PBM binding z-score": 0.436}
{"sequence": "CCTGCTAGGTCAATTGTCAGCTAAAGCAGCTCGC", "PBM binding z-score": 0.436}
{"sequence": "GCTCGGAGGACAAGGTCATAGCTTTGTCCGTAGA", "PBM binding z-score": 1.11}
{"sequence": "ACTCGGAGGAAAAAGGTCAGAGCTACGCCAGTGA", "PBM binding z-score": 1.74}
{"sequence": "TCTCGGAGGACACGAAGGTCAGAGCGTTCCAGAG", "PBM binding z-score": 1}
{"sequence": "GGAACGATGGCAAAGTTGATAGCATCTGTCGACG", "PBM binding z-score": -0.819}
{"sequence": "CCTATTAGTTGACCATAAGGGCAACCAAAGCTCG", "PBM binding z-score": 1.72}
{"sequence": "TCATATAGGTAAATGCTAGCTGAAAGTCCGATCT", "PBM binding z-score": 0.314}
{"sequence": "GCTAGCAGGCCATTTGGGTCACTCATTGACGGGC", "PBM binding z-score": -0.295}
{"sequence": "GGAACGGGGGCAAAGTTGATAGCATCTGTCGACG", "PBM binding z-score": 2.01}
{"sequence": "TTACCAAGGTGAGCTGAGGTCGTTGGTCCAACTC", "PBM binding z-score": -0.363}
{"sequence": "CCTTGGAGGACAGAAGGTCAGAGCTGTCCGCTTT", "PBM binding z-score": 1.98}
{"sequence": "CGATCTAGGTCAGAACAGGACAGTGAAGGATGAT", "PBM binding z-score": 0.826}
{"sequence": "TAGCCTAGGTCATGCGCGCCAGTATAGTGTCGGC", "PBM binding z-score": 2.85}
{"sequence": "GCTGCTAGGTCAGCTTGGTCAGCTAACGGGTACG", "PBM binding z-score": 0.887}
{"sequence": "ACTATTAGTTTAGACGAGGGCAACCGATAGGTTG", "PBM binding z-score": 0.811}
{"sequence": "TCTTGTAGATCAGCAGGAGGTTAAGAAAGATCGA", "PBM binding z-score": -0.244}
{"sequence": "GCTAGCAGGCCATTGGGGTCACTCAATGACGGGC", "PBM binding z-score": 1.48}
{"sequence": "ACAGACAGGTGAAGAAGGTAACTCAGGCTATCAT", "PBM binding z-score": 0.495}
{"sequence": "TCTTGTAGATCACAGGTTAAGAAAGCCGAAGCCT", "PBM binding z-score": 0.447}
{"sequence": "CCTAGTTGGTCAAGGTCACACACGCTATAGGTAC", "PBM binding z-score": 4.56}
{"sequence": "TAGCCTAGGTCATTCAGGGTCCAGTATAGAAAGC", "PBM binding z-score": 1.38}
{"sequence": "CAAACTAGGTCAGGAGGTCAAAGTCCGCTTCCCG", "PBM binding z-score": 6}
